This is part of a sample that, as a whole, favours compounds with a hit. Of some 83,000 tested, about 20% had one in any assay.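 Compound tested at a single concentration for 48 hours in 96-well plates; a percent growth value below 10 was scored as active.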 Calls of active or inactive are those of the source.
Legend:
Experiment in all cases: NCI-60 one-dose screen, 48 h (100 = growth as untreated, 0 = no growth, -100 = all killed)
Conditions in all cases: 10 µM unless noted
HCT-15 colon = system: HCT-15 colon
HT29 colon = system: HT29 colon
SNB-75 CNS = system: SNB-75 CNS
SNB-19 CNS = system: SNB-19 CNS
U251 CNS = system: U251 CNS
PC-3 prostate = system: PC-3 prostate
SK-MEL-5 melanoma = system: SK-MEL-5 melanoma
UACC-62 melanoma = system: UACC-62 melanoma
LOX IMVI melanoma = system: LOX IMVI melanoma
SK-MEL-28 melanoma = system: SK-MEL-28 melanoma

Measured: growth

CCC(C)N(CCNc1cc(OC)cc2cccnc12)CC(C)C (stereo not drawn)
inactive: HCT-15 colon 71.7% | HT29 colon 73.7% | SNB-75 CNS 109% | SNB-19 CNS 94.3% | U251 CNS 99.4% | PC-3 prostate 83.5% | SK-MEL-5 melanoma 103% | UACC-62 melanoma 88.9% | LOX IMVI melanoma 76.9% | SK-MEL-28 melanoma 109%

O=C(c1nn(-c2ccccc2)c2c1CC(NCc1ccc(F)cc1)CC2)N1CCCCC1 (stereo not drawn)
inactive: HCT-15 colon 99.5% | HT29 colon 101% | SNB-75 CNS 84.5% | SNB-19 CNS 101% | U251 CNS 95.7% | PC-3 prostate 93.5% | SK-MEL-5 melanoma 96% | UACC-62 melanoma 110% | LOX IMVI melanoma 99.1% | SK-MEL-28 melanoma 117%

O=C(/C=C/c1ccco1)Nc1ncc(Cc2cccc(C(F)(F)F)c2)s1
active: HT29 colon 3.46% | SNB-75 CNS -1.69% | U251 CNS 5.08% | UACC-62 melanoma 5.19% | LOX IMVI melanoma 5.43%
inactive: HCT-15 colon 10.9% | SNB-19 CNS 34.3% | PC-3 prostate 17% | SK-MEL-5 melanoma 12.5% | SK-MEL-28 melanoma 46.4%

Fc1cccc(Oc2ccc(Nc3ncnc4ccc(OCCCN5CCOCC5)cc34)cc2Cl)c1
inactive: HCT-15 colon 10.8% | HT29 colon 18.2% | SNB-75 CNS 77.2% | SNB-19 CNS 63.3% | U251 CNS 47.4% | PC-3 prostate 63.8% | SK-MEL-5 melanoma 32.3% | UACC-62 melanoma 71.6% | LOX IMVI melanoma 21.6% | SK-MEL-28 melanoma 68.4%

CCn1c(SCC(=O)N/N=C(\C)c2ccc(Cl)cc2)nc2c1c(=O)n(C)c(=O)n2C
inactive: HCT-15 colon 104% | HT29 colon 103% | SNB-75 CNS 79.6% | SNB-19 CNS 99.2% | U251 CNS 104% | PC-3 prostate 97.5% | SK-MEL-5 melanoma 99.3% | UACC-62 melanoma 95.2% | LOX IMVI melanoma 94.6% | SK-MEL-28 melanoma 111%

COC(=O)c1c(C)c2n(c1C)C(=O)C(c1ccccc1)=C2
inactive: HCT-15 colon 80.4% | HT29 colon 87.1% | SNB-75 CNS 53.2% | SNB-19 CNS 85.7% | U251 CNS 93.2% | PC-3 prostate 84.4% | SK-MEL-5 melanoma 84.2% | UACC-62 melanoma 58.7% | LOX IMVI melanoma 73.8% | SK-MEL-28 melanoma 91.2%

C=C(C)[C@@H]1CCC[C@]2(COS(=O)(=O)c3ccc(C)cc3)CC[C@]3(C)[C@@H](CC[C@@H]4[C@@]5(C)CCCNC(C)(C)[C@@H]5CC[C@]43C)[C@@H]12
active: HCT-15 colon -61.5% | HT29 colon -50.8% | U251 CNS -82.1% | LOX IMVI melanoma -86.5%
inactive: SNB-75 CNS 81.6% | SNB-19 CNS 39% | PC-3 prostate 10.5% | SK-MEL-5 melanoma 92.1% | UACC-62 melanoma 87.7% | SK-MEL-28 melanoma 68.3%

COc1ccc2[nH]c(C(=O)N3CCN(C(=O)OCc4ccc5c(Cl)cc(Cl)c(O)c5n4)CC3)cc2c1
active: HCT-15 colon -44.2% | HT29 colon -67.1% | SNB-75 CNS -98.5% | U251 CNS -97.9% | PC-3 prostate -73.4% | SK-MEL-5 melanoma -99% | UACC-62 melanoma -97.4% | LOX IMVI melanoma -95.3% | SK-MEL-28 melanoma -95.8%
inactive: SNB-19 CNS 35.3%

COc1ccc(Nc2nnc(-c3ccc(OC)c(OC)c3)o2)cc1
inactive: HCT-15 colon 80.3% | HT29 colon 90.9% | SNB-75 CNS 97.5% | SNB-19 CNS 97.5% | U251 CNS 93% | PC-3 prostate 70.7% | SK-MEL-5 melanoma 89% | UACC-62 melanoma 90.2% | LOX IMVI melanoma 59.2% | SK-MEL-28 melanoma 106%

O=C(Nc1ccccc1O)c1ccc(CNC(=O)c2sccc2Nc2ccnc(C(F)(F)F)c2)cc1
inactive: HCT-15 colon 47.6% | HT29 colon 53% | SNB-75 CNS 36.9% | SNB-19 CNS 68.9% | U251 CNS 40.6% | PC-3 prostate 35.2% | SK-MEL-5 melanoma 25.1% | UACC-62 melanoma 27.7% | LOX IMVI melanoma 53.6% | SK-MEL-28 melanoma 63.6%

NC(=O)c1c(NC(=O)c2ccc3ccccc3c2)sc2c1CCC(=O)C2
inactive: HCT-15 colon 42.1% | HT29 colon 55.2% | SNB-75 CNS 40.3% | SNB-19 CNS 46.3% | U251 CNS 22.9% | PC-3 prostate 16.6% | SK-MEL-5 melanoma 99.7% | UACC-62 melanoma 42% | LOX IMVI melanoma 37.5% | SK-MEL-28 melanoma 97.1%

COc1ccc(Nc2nc(-c3cc(O)c(C)c(C)c3O)cs2)cc1
inactive: HCT-15 colon 50.4% | HT29 colon 105% | SNB-75 CNS 78.8% | SNB-19 CNS 102% | U251 CNS 70.2% | PC-3 prostate 43.9% | SK-MEL-5 melanoma 82.3% | UACC-62 melanoma 68.9% | LOX IMVI melanoma 61.5% | SK-MEL-28 melanoma 99.5%

COCCn1cc(-c2csc(-c3cn(C)c4ccc(Br)cc34)n2)c2cccnc21
active: LOX IMVI melanoma -55.1%
inactive: HCT-15 colon 12.1% | HT29 colon 26% | SNB-75 CNS 75.6% | SNB-19 CNS 78.5% | U251 CNS 51.4% | PC-3 prostate 38.1% | SK-MEL-5 melanoma 71% | UACC-62 melanoma 70.5% | SK-MEL-28 melanoma 74.9%

O=C(/C=C/c1cccc(Cl)c1)c1ccc(Nc2nc(Nc3ccc(F)cc3)nc(Nc3ccc(Cl)cc3)n2)cc1
inactive: HCT-15 colon 101% | HT29 colon 108% | SNB-75 CNS 95.7% | SNB-19 CNS 118% | U251 CNS 112% | PC-3 prostate 98.8% | SK-MEL-5 melanoma 90.7% | UACC-62 melanoma 108% | LOX IMVI melanoma 104% | SK-MEL-28 melanoma 112%

COc1cccc(/C=C2\COc3ccc(O)c(O)c3C2=O)c1
inactive: SNB-75 CNS 11.5% | SNB-19 CNS 35.4% | SK-MEL-5 melanoma 40.4% | SK-MEL-28 melanoma 32.1%
active: HCT-15 colon 1.4% | HT29 colon 8.58% | U251 CNS 3% | PC-3 prostate -10.5% | UACC-62 melanoma -6.3% | LOX IMVI melanoma -82.3%

O=C(CN1C(=O)S/C(=C\C(Cl)=C\c2ccccc2)C1=O)NCCc1ccc(O)cc1
active: HCT-15 colon 0.727% | UACC-62 melanoma 8.67% | LOX IMVI melanoma -51.5%
inactive: HT29 colon 16.6% | SNB-75 CNS 22% | SNB-19 CNS 34.3% | U251 CNS 19.3% | PC-3 prostate 24.7% | SK-MEL-5 melanoma 46% | SK-MEL-28 melanoma 20.7%

CCCCCCCC[C@@H]1N[C@@H](C(=O)OC)Cc2c1[nH]c1ccccc21
inactive: HCT-15 colon 94.2% | HT29 colon 111% | SNB-75 CNS 81.6% | SNB-19 CNS 96.6% | U251 CNS 91.5% | PC-3 prostate 94.6% | SK-MEL-5 melanoma 97.3% | UACC-62 melanoma 69.1% | LOX IMVI melanoma 93.1% | SK-MEL-28 melanoma 94.2%

COc1ccc(OC)c(/C=N/Nc2ncnc3c2c(C)nn3C)c1
inactive: HCT-15 colon 100% | HT29 colon 88.3% | SNB-75 CNS 104% | SNB-19 CNS 98.3% | U251 CNS 96.6% | PC-3 prostate 99.6% | SK-MEL-5 melanoma 98% | UACC-62 melanoma 93.5% | LOX IMVI melanoma 99.5% | SK-MEL-28 melanoma 98.8%

COC1/C=C/OC2(C)Oc3c(C)c(O)c4c(O)c(c(/C=N/Nc5ccc([N+](=O)[O-])cc5[N+](=O)[O-])c(O)c4c3C2=O)NC(=O)C(C)=C/C=C/C(C)C(O)C(C)C(O)C(C)C(OC(C)=O)C1C (stereo not drawn)
active: HT29 colon -37.2% | U251 CNS -31.9% | UACC-62 melanoma -41.3% | LOX IMVI melanoma -56.9%
inactive: HCT-15 colon 41.6% | SNB-75 CNS 67% | SNB-19 CNS 38.6% | PC-3 prostate 34.2% | SK-MEL-5 melanoma 29.7% | SK-MEL-28 melanoma 37.3%

O=C1/C(=C/c2ccccc2O)CC/C1=C\c1ccccc1O
inactive: HCT-15 colon 35.1% | HT29 colon 99.6% | SNB-75 CNS 77.2% | SNB-19 CNS 31.3% | U251 CNS 69.1% | SK-MEL-5 melanoma 77.9% | UACC-62 melanoma 36.6% | LOX IMVI melanoma 45.9% | SK-MEL-28 melanoma 96.8%
active: PC-3 prostate 8.94%

Nc1ncnc2c1C(c1ccc(Br)cc1)c1sc3c(F)cccc3c1O2 (stereo not drawn)
inactive: HCT-15 colon 97.1% | HT29 colon 100% | SNB-75 CNS 83.7% | SNB-19 CNS 110% | U251 CNS 98% | PC-3 prostate 87.4% | SK-MEL-5 melanoma 96.2% | UACC-62 melanoma 80.1% | LOX IMVI melanoma 82.9% | SK-MEL-28 melanoma 119%

CCSC(SCC)c1ccc(Cl)cc1
inactive: HCT-15 colon 108% | HT29 colon 97.4% | SNB-75 CNS 107% | SNB-19 CNS 110% | U251 CNS 102% | PC-3 prostate 101% | SK-MEL-5 melanoma 110% | UACC-62 melanoma 98.6% | LOX IMVI melanoma 95.9% | SK-MEL-28 melanoma 115%

CS(=O)(=O)c1ccc(-c2cnn3ccc(-c4cccc(S(=O)(=O)C5CC5)c4)nc23)cc1
inactive: HCT-15 colon 57% | HT29 colon 34% | SNB-75 CNS 14% | SNB-19 CNS 67.3% | U251 CNS 68.7% | PC-3 prostate 40.3% | SK-MEL-5 melanoma 63.2% | UACC-62 melanoma 53.3% | LOX IMVI melanoma 44.1% | SK-MEL-28 melanoma 69.7%

COc1cc(C2CC(c3ccc(Nc4nc(Nc5ccc(Cl)cc5)nc(Nc5ccc(Cl)cc5)n4)cc3)=NN2C(C)=O)cc(OC)c1OC (stereo not drawn)
inactive: HCT-15 colon 88.9% | HT29 colon 97.2% | SNB-75 CNS 106% | SNB-19 CNS 102% | U251 CNS 93.6% | PC-3 prostate 89.9% | SK-MEL-5 melanoma 81.3% | UACC-62 melanoma 90.1% | LOX IMVI melanoma 105% | SK-MEL-28 melanoma 119%

COc1cc2ncnc(Nc3ccc(F)c(Cl)c3)c2cc1OCC(=O)N1CCN(c2ccccc2)CC1
inactive: HCT-15 colon 90.7% | SNB-75 CNS 83.7% | SNB-19 CNS 85.9% | U251 CNS 98.9% | PC-3 prostate 90.6% | SK-MEL-5 melanoma 95% | UACC-62 melanoma 92.8% | LOX IMVI melanoma 93.7% | SK-MEL-28 melanoma 113%

CC1=C([Se]CC(OC(=O)CC[Se]c2ccccc2)C(=O)NC(C)(C)C)C(=O)c2ccccc2C1=O (stereo not drawn)
active: HCT-15 colon 4.43% | SNB-75 CNS -89.2% | SNB-19 CNS -88.1% | U251 CNS -36% | PC-3 prostate -36% | SK-MEL-5 melanoma -97.4% | UACC-62 melanoma -76.4% | LOX IMVI melanoma -0.738% | SK-MEL-28 melanoma -92.2%

Reference: PubChem BioAssay (NCI)
